Consider 22 molecules from the supplement of paper PMC10515830.

Structures can show the parent of a compound that is named as a salt.

What all share (conditions): 10 µM; exposure time 6 h
Assay [1] concerns Danio rerio larvae (5 dpf). The assay can be described thus: difference in excitability vs DMSO (percentage points); higher = more excitable than DMSO. In a few lines:
(§1)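 Wild-type zebrafish larvae at 5 dpf were kept in 96-well plates and exposed for 6 h to 100 µL egg water holding library compound at a final concentration of 10 µM. From 3 h into exposure, the plates were held at 28.5 ℃ and photographed every 6 s through a 3-h programme of moving lines and 100 ms, 400Hz tones. Each behaviour was scored by Z-LaP Tracker, a DeepLabCut model, and averaged over 48 larvae per compound. Every value gives the compound mean minus the vehicle control mean, in percentage points.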

The test system of assay [2] is Danio rerio larvae (5 dpf). The assay can be described thus: difference in startle response vs DMSO (percentage points); higher = stronger startle than DMSO. In a few lines:
as §1

Assay [3] deals with Danio rerio larvae (5 dpf). The assay can be described thus: difference in activity during first hour vs DMSO (percentage points); higher = more activity than DMSO. In a few lines:
as §1

Assay [4] concerns Danio rerio larvae (5 dpf). As to the kind of experiment: difference in habituation to acoustic stimuli vs DMSO (percentage points); higher = more habituation than DMSO. In short, it runs like this: as §1
In assay [5] the test system is Danio rerio larvae (5 dpf). As to the kind of experiment: difference in combined optomotor response to red, green and blue moving lines vs DMSO (percentage points); higher = stronger optomotor response than DMSO. In a few lines:
as §1

`c1ccc2c(CC3=NCCN3)cccc2c1` [Naphazoline (hydrochloride)]: the difference in excitability in assay [1] worked out at 10.4. Also, the “difference in startle response” value in assay [2] was -5.95. In assay [3], the “difference in activity during first hour” value amounted to 0.867. The “difference in habituation to acoustic stimuli” value (“difference in habituation” below) in assay [4] was -2.18. Besides, the difference in assay [5] is -3.73.

For `C=C1CC[C@H](O)C/C1=C/C=C1\CCC[C@]2(C)[C@@H]([C@H](C)CCCC(C)(C)O)CC[C@@H]12` [25-hydroxy Vitamin D3], in assay [1], the difference in excitability came to 4.23. The “difference in startle response” value in assay [2] is -8.24. Further, the “difference in activity during first hour” value in assay [3] worked out at 8.17. Besides, in assay [4], the “difference in habituation” value is -5.95. In assay [5], the difference is -5.

In the case of `CN1CCc2cccc3c2[C@H]1Cc1ccc(O)c(O)c1-3` [(-)-Apomorphine (hydrochloride hydrate)], the difference in excitability in assay [1] was determined as 19.8. Also, the “difference in startle response” value in assay [2] was -2.6. Besides, the “difference in activity during first hour” value in assay [3] is -20.1. Moreover, in assay [4], the “difference in habituation” value was -5.47. Also, the difference in assay [5] was -13.

With `CCCC1O[C@@H]2C[C@H]3[C@@H]4CCC5=CC(=O)C=C[C@]5(C)[C@H]4[C@@H](O)C[C@]3(C)[C@]2(C(=O)CO)O1` (stereo not given in full) [Budesonide], the difference in excitability in assay [1] was determined as 4.9. Further, in assay [2], the “difference in startle response” value was -3.47. The “difference in activity during first hour” value in assay [3] was determined as 4.24. Besides, in assay [4], the “difference in habituation” value was -2.87. Also, in assay [5], the difference worked out at 12.5.

`CN[C@H](CC(C)C)C(=O)N[C@H]1C(=O)N[C@@H](CC(N)=O)C(=O)N[C@H]2C(=O)N[C@H]3C(=O)N[C@H](C(=O)N[C@H](C(=O)O)c4cc(O)cc(O)c4-c4cc3ccc4O)[C@H](O)c3ccc(c(Cl)c3)Oc3cc2cc(c3O[C@@H]2O[C@H](CO)[C@@H](O)[C@H](O)[C@H]2O[C@H]2C[C@](C)(N)[C@H](O)[C@H](C)O2)Oc2ccc(cc2Cl)[C@H]1O` [Vancomycin (hydrochloride)] registered a difference in excitability in assay [1] of -0.532. The “difference in startle response” value in assay [2] is -0.846. For the same molecule, the “difference in activity during first hour” value in assay [3] was determined as 1.02. For the same molecule, in assay [4], the “difference in habituation” value was -1.36. The difference in assay [5] turned out to be 9.98.

`CCC(=O)O[C@]1(C(=O)CCl)[C@@H](C)C[C@H]2[C@@H]3CCC4=CC(=O)C=C[C@]4(C)[C@@]3(F)[C@@H](O)C[C@@]21C` [Clobetasol Propionate] had a difference in excitability in assay [1] of 2.04. Also, in assay [2], the “difference in startle response” value is -8.98. Moreover, the “difference in activity during first hour” value in assay [3] worked out at 19.3. For the same molecule, in assay [4], the “difference in habituation” value came out at 0.438. In assay [5], the difference came to 4.92.

In turn, `CNCC[C@@H](Oc1ccccc1C)c1ccccc1` [Atomoxetine (hydrochloride)] gave a difference in excitability in assay [1] of 21.7. Further, the “difference in startle response” value in assay [2] was -9.34. Besides, the “difference in activity during first hour” value in assay [3] is -21.4. In addition, the “difference in habituation” value in assay [4] is -3.36. Moreover, in assay [5], the difference was -0.351.

Consider `Cc1ncc([N+](=O)[O-])n1CC(C)O` (stereo not given) [Secnidazole], for which the difference in excitability in assay [1] turned out to be 4.12. Moreover, the “difference in startle response” value in assay [2] was -1.25. The “difference in activity during first hour” value in assay [3] came to 19.9. In addition, the “difference in habituation” value in assay [4] was -6.46. In assay [5], the difference came to 6.66.

In assay [1], `O=C(O)P(=O)(O)O` [Foscarnet (sodium salt)] came in with a difference in excitability of -6.03. The “difference in startle response” value in assay [2] amounted to 6.15. In addition, the “difference in activity during first hour” value in assay [3] was determined as 20.9. Also, in assay [4], the “difference in habituation” value was -1.07. Moreover, the difference in assay [5] is 4.77.

Molecule `C[N+](C)(C)CCOC(N)=O` [Carbamoylcholine (chloride)] displayed a difference in excitability in assay [1] of 2.95. Also, in assay [2], the “difference in startle response” value was found to be 2.73. The “difference in activity during first hour” value in assay [3] is -0.038. In assay [4], the “difference in habituation” value is 1.09. The difference in assay [5] is 1.31.

As to `COC(=O)N[C@H](C(=O)N1CCC[C@H]1c1ncc(-c2ccc(-c3ccc(-c4cnc([C@@H]5CCCN5C(=O)[C@@H](NC(=O)OC)C(C)C)[nH]4)cc3)cc2)[nH]1)C(C)C` [Daclatasvir], in assay [1], the difference in excitability worked out at 18.7. Besides, the “difference in startle response” value in assay [2] amounted to 2.15. In assay [3], the “difference in activity during first hour” value was -4.26. Moreover, the “difference in habituation” value in assay [4] stood at 0.308. In assay [5], the difference is -0.609.

`CNS(=O)(=O)Cc1ccc2[nH]cc(CCN(C)C)c2c1` [Sumatriptan (succinate)] yielded a difference in excitability in assay [1] of 7.61. Also, in assay [2], the “difference in startle response” value amounted to 3.38. Also, the “difference in activity during first hour” value in assay [3] was -12.9. Further, the “difference in habituation” value in assay [4] was found to be 5.35. Besides, the difference in assay [5] was -4.54.

With `Clc1ccc2c(c1)CCc1cccnc1C2=C1CCNCC1` [Desloratadine], the difference in excitability in assay [1] was 10.4. Also, the “difference in startle response” value in assay [2] is 3.48. Further, the “difference in activity during first hour” value in assay [3] amounted to 2.87. Moreover, the “difference in habituation” value in assay [4] is -2.42. In addition, the difference in assay [5] stood at 1.86.

Molecule `CCCCCC(=O)O[C@]1(C(C)=O)CC[C@H]2[C@@H]3CCC4=CC(=O)CC[C@]4(C)[C@H]3CC[C@@]21C` [Hydroxyprogesterone Caproate] registered a difference in excitability in assay [1] of 5.64. In addition, in assay [2], the “difference in startle response” value was -9.54. In assay [3], the “difference in activity during first hour” value was -13.7. The “difference in habituation” value in assay [4] was -9.28. Also, the difference in assay [5] was -15.8.

In assay [1], `CCOc1cc([C@@H](CS(C)(=O)=O)N2C(=O)c3cccc(NC(C)=O)c3C2=O)ccc1OC` [Apremilast] had a difference in excitability of 0.408. In assay [2], the “difference in startle response” value turned out to be 3.1. In addition, the “difference in activity during first hour” value in assay [3] is -6.82. Moreover, the “difference in habituation” value in assay [4] is -0.561. The difference in assay [5] was -3.01.

`CN1[C@@H]2CC[C@H]1C[C@@H](OC(c1ccccc1)c1ccccc1)C2` [Benztropine (mesylate)] showed a difference in excitability in assay [1] of -5.24. For the same molecule, the “difference in startle response” value in assay [2] was -9.21. The “difference in activity during first hour” value in assay [3] was determined as 27.7. Also, the “difference in habituation” value in assay [4] was -9.38. In addition, the difference in assay [5] is -1.29.

The molecule `CN(C)CC(c1ccc(O)cc1)C1(O)CCCCC1` (racemic) [(±)-O-Desmethyl Venlafaxine] returned a difference in excitability in assay [1] of 18.2. Also, in assay [2], the “difference in startle response” value was -5.6. Further, the “difference in activity during first hour” value in assay [3] is -19.3. In addition, the “difference in habituation” value in assay [4] was -8.93. In addition, in assay [5], the difference is -5.4.

On to `C[C@H]1COc2c(N3CCN(C)CC3)c(F)cc3c(=O)c(C(=O)O)cn1c23` [Levofloxacin], for which the difference in excitability in assay [1] was -4.09. Besides, the “difference in startle response” value in assay [2] stood at 1.07. For the same molecule, the “difference in activity during first hour” value in assay [3] was found to be 16.5. The “difference in habituation” value in assay [4] amounted to 2.74. For the same molecule, the difference in assay [5] is 4.84.

Take `CCS(=O)(=O)CCn1c([N+](=O)[O-])cnc1C` [Tinidazole]: the difference in excitability in assay [1] was found to be 0.787. In addition, the “difference in startle response” value in assay [2] is 3.72. The “difference in activity during first hour” value in assay [3] worked out at 7.24. In assay [4], the “difference in habituation” value was determined as 0.838. Besides, in assay [5], the difference was 7.16.

With `COc1ccc2[nH]c([S@@+]([O-])Cc3ncc(C)c(OC)c3C)nc2c1` [Esomeprazole Magnesium], the difference in excitability in assay [1] was 8.33. The “difference in startle response” value in assay [2] worked out at 7.11. For the same molecule, the “difference in activity during first hour” value in assay [3] is 4.64. The “difference in habituation” value in assay [4] was -0.745. In assay [5], the difference was 5.95.

With `COC(=O)C1=C(C)NC(C)=C(C(=O)OC)C1c1ccccc1[N+](=O)[O-]` [Nifedipine], the difference in excitability in assay [1] was determined as 8.58. Further, the “difference in startle response” value in assay [2] is -1.47. Also, in assay [3], the “difference in activity during first hour” value is -4.95. The “difference in habituation” value in assay [4] was 0.749. Moreover, the difference in assay [5] amounted to 12.1.

With `CCCC(CCC)C(=O)O` [Valproic Acid (sodium salt)], the difference in excitability in assay [1] was determined as 1.2. Besides, in assay [2], the “difference in startle response” value came to 1.47. Besides, the “difference in activity during first hour” value in assay [3] is -1.97. Moreover, the “difference in habituation” value in assay [4] was -8.1. In assay [5], the difference is 3.32.
